Measurements as given in the supplement of paper PMC6555819.

Key:
Assay in all cases: PBM binding z-score (relative to random genomic background probes); higher = stronger binding; sequences stand for … in GC…GCGATTGACAGCGTAGAATGAAGG
[1] = test system: RARb homodimer (NR concentration 270 nM)
Method in brief: (§1)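 Custom Agilent 4×180K protein-binding microarrays carried double-stranded probes, each with a 34-nt variable region. These regions held direct-repeat seeds, single-nucleotide variants, half-site ablations and random human genomic background sequences. Ligand-free nuclear receptor dimers were incubated on the arrays for 1 h, antibodies against each partner (one per run) detected binding, and scanned fluorescence was regression-normalized. Binding z-scores take the random background probes as reference.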

[2] = test system: RARg:RXRa (NR concentration 270 nM, RXRa partner concentration 90 nM)
Method in brief: as §1

[3] = test system: RARg homodimer (NR concentration 270 nM)
Method in brief: as §1

[4] = test system: RXRa DBDmut IVT, anti-RXR (DBD mutation: RXRa K156A/R161A, NR concentration 90 nM)
Method in brief: as §1

[5] = test system: RXRa homodimer (NR concentration 180 nM)
Method in brief: as §1

[6] = test system: THRa:RXRa (NR concentration 90 nM, RXRa partner concentration 90 nM)
Method in brief: as §1

[7] = test system: THRa homodimer (NR concentration 90 nM)
Method in brief: as §1

[8] = test system: VDR homodimer (NR concentration 270 nM)
Method in brief: as §1

| Sequence | PBM binding z-score [1] | PBM binding z-score [2] | PBM binding z-score [3] | PBM binding z-score [4] | PBM binding z-score [5] | PBM binding z-score [6] | PBM binding z-score [7] | PBM binding z-score [8] |
| --- | --- | --- | --- | --- | --- | --- | --- | --- |
| AGCTCTAGGTAAAGTTCAGTGAAAGATCGATAGA | 2.32 | 1.94 | 2.58 | 1.43 | 0.97 | 0.941 | -0.0509 | 1.6 |
| TCTGCTAAGTCAGTTGGTCAGCTAACGAGCTGCC | -0.3 | -0.611 | -0.521 | -0.0698 | -0.61 | -0.628 | -0.977 | -0.941 |
| AGAACGAGGGCAATTAGTTGATAGCACGGGTGGC | 1.14 | 1.37 | 1.89 | 2.01 | 0.935 | 0.962 | -0.172 | 1.41 |
| CGTCCAAGGTCAGCAGGTCAGTCAAAGCGACGTG | 5 | 6.35 | 7.05 | 2.69 | 4.85 | 3.74 | 2.35 | 2.03 |
| CAAACTAGGTCACCGGAAGGTCAGAGTCCGCATG | 5.45 | 7.9 | 7.02 | 1.63 | 5.06 | 4.19 | 2.73 | 2.14 |
| TAGCCTAAGTCATTGGGCCAGTATAGTACGCATC | -0.447 | 0.191 | 0.0194 | -0.879 | 0.156 | -0.214 | -0.958 | -0.312 |
| CGTCCAGGGTCAATGCTAGGTCAGTGAAAGCATT | 4.65 | 7.39 | 5.63 | 2.78 | 5.37 | 4.35 | 1.79 | 2.33 |
| AATACAGGGTCACTAGGCAAGAGTAGGTACGAAT | 2.95 | 5.02 | 4.81 | 2.61 | 5.45 | 3.48 | 1.19 | 2.42 |
| GCTTACGGGTCAATGGTTATAGCATGAATAGAAT | 2.28 | 4.02 | 3.9 | 1.65 | 4.17 | 1.87 | -0.17 | 0.787 |
| TTACCAAGGTGAAGGCCGTTGATCCCTCTGTAGA | 0.648 | 0.161 | 0.236 | -0.411 | 0.286 | 1.57 | 0.252 | -0.421 |
| TCATATAGGTAAATGCTAGGTGAAAGACCGATCT | 0.314 | 0.683 | 0.454 | 1.44 | 1.15 | 1.32 | 0.328 | 0.112 |
| TCTTGTAGATAAAAGGTTAAGAAAGCCGAAGCCT | 1.42 | 1.43 | 0.971 | 1.2 | 2.28 | 1.14 | -0.62 | 0.00564 |
| AGAACGAGGGCAATCAGTTGATAGCACGGGTGGC | 1.08 | 1.25 | 1.74 | 1.89 | 0.909 | 1.04 | 0.0484 | 1.61 |
| CATACTAGGTCAAGAGGTCAAAGTCCGCTTCCCG | 5.69 | 8.1 | 7.68 | 3.2 | 8.08 | 4.5 | 2.62 | 4.64 |
| TCAGACAGGTGATGGTAACTCAGGTACGCAGTCG | 0.401 | 0.447 | 0.147 | 0.843 | 0.688 | 0.659 | 0.545 | 0.532 |
| TCATATAGGTAACGGTGAAAGTCGAACGATATGA | -0.17 | 0.474 | 0.423 | 0.399 | 0.79 | -0.0623 | -0.6 | -0.165 |
| ATCGAAAGGTCGACGAGGTGAGTAGACACCGTTT | 2.83 | 4.43 | 3.75 | 0.736 | 4.27 | 3.85 | 0.861 | 0.955 |
| TCTGCTAGGTCAGTTGGTCGGCTAACGAGCTGCC | 2.21 | 2.28 | 3.11 | 0.384 | 0.902 | 1.17 | -0.205 | -1.1 |
| CCTAGTTAGTCAAGGTCACACACGCTATAGGTAC | 4.28 | 4.36 | 4.31 | 2.45 | 4.3 | 4.27 | 4.29 | 3.3 |
| GCTTACCGGTCAAAGGTTATAGCATGAATAGAAT | 2.62 | 5.63 | 3.54 | 0.541 | 5.37 | 2.2 | -0.177 | 0.217 |
| GCTATTAGTTGAAAAGGCAACCGAATGATTCTCG | -0.358 | 0.0252 | 0.283 | 0.693 | 0.0743 | -0.197 | -0.317 | 0.154 |
| CGAACTAGGTCAGAACAGGACAGGGAAGGATGAT | 2.37 | 2.58 | 2.91 | 0.62 | 1.26 | 3.92 | 0.578 | 0.472 |
| CTCGAAAGGTAGTGCTCAGGTGAGTATACCAAAC | -0.0122 | -0.12 | 0.0951 | -0.0232 | -0.198 | 1.61 | 0.482 | -0.438 |
| CGAACTAGGTCAGAACAGGCCAGTGAAGGATGAT | 2.09 | 2.58 | 2.86 | 0.213 | 1.28 | 2.53 | -0.201 | -0.281 |
| CCTAGCAGGCCAATCTGGGTCACGCAAGGCTTGA | 2.43 | 1.86 | 1.9 | -0.504 | 1.69 | 3.99 | 0.767 | -0.0889 |
| CCGAGTAGGTTATGGGGCATTTAGGCAACGGTGA | 0.777 | 0.488 | 0.435 | 0.127 | 0.632 | 0.429 | 0.289 | -0.135 |
| ACTCGCAGGCCAAGTTTGGGTCACTCAAACAAAG | 2.5 | 2.65 | 1.73 | 0.0285 | 0.756 | 2.72 | 1.1 | 0.548 |
| CCCGACAGGTGAGAAGGTAACTCAGCCTCGATTA | 0.604 | 0.562 | 0.328 | -0.142 | 0.298 | 0.229 | 0.474 | -0.11 |
